Data as given in publication PMC11006913.
Where a chain is given by its changes, count along the chain named.

What was measured:
Experiment in all cases: PBM; 200 nM protein, PBS
Settings in all cases: dsDNA, one strand shown
SHOX [1] = target: SHOX (Homo sapiens, UniProt O15266 103-189)
SIX6 [2] = target: T1, SIX6 (Homo sapiens, UniProt O95475 114-200, L167I)
T1 sequence: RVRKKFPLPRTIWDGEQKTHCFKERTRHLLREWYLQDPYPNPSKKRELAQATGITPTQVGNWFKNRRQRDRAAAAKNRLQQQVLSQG

SIX6 [3] = target: T2, SIX6 (Homo sapiens, UniProt O95475 114-200, L143V)
T2 sequence: T1 sequence with L30V, I54L

SIX6 [4] = target: T3, SIX6 (Homo sapiens, UniProt O95475 114-200, H141N)
T3 sequence: T1 sequence with H28N, I54L

SIX6 [5] = target: T4, SIX6 (Homo sapiens, UniProt O95475 114-200, T165P)
T4 sequence: T1 sequence with T52P, I54L

SIX6 [6] = target: T5, SIX6 (Homo sapiens, UniProt O95475 114-200, L167M)
T5 sequence: T1 sequence with I54M

SIX6 [7] = target: T6, SIX6 (Homo sapiens, UniProt O95475 114-200, L143M)
T6 sequence: T1 sequence with L30M, I54L

SIX6 [8] = target: T7, SIX6 (Homo sapiens, UniProt O95475 114-200, L143I)
T7 sequence: T1 sequence with L30I, I54L

SIX6 [9] = target: T8, SIX6 (Homo sapiens, UniProt O95475 114-200, T165G)
T8 sequence: T1 sequence with T52G, I54L

HOXA2 [10] = target: HOXA2 (Homo sapiens, UniProt O43364 129-215, R185T)
SIX6 [11] = target: T9, SIX6 (Homo sapiens, UniProt O95475 114-200, T139Q)
T9 sequence: T1 sequence with T26Q, I54L

MSX2 [12] = target: MSX2 (Homo sapiens, UniProt P35548 130-214, R199I)
SIX6 [13] = target: T10, SIX6 (Homo sapiens, UniProt O95475 114-200, T165A)
T10 sequence: T1 sequence with T52A, I54L

SHOX [14] = target: SHOX (Homo sapiens, UniProt O15266 103-189, R173C)
HOXA2 [15] = target: HOXA2 (Homo sapiens, UniProt O43364 129-215, R185K)
MSX2 [16] = target: MSX2 (Homo sapiens, UniProt P35548 130-214)
SIX6 [17] = target: T11, SIX6 (Homo sapiens, UniProt O95475 114-200, L167V)
T11 sequence: T1 sequence with I54V

SIX6 [18] = target: T12, SIX6 (Homo sapiens, UniProt O95475 114-200)
T12 sequence: T1 sequence with I54L

SIX6 [19] = target: T13, SIX6 (Homo sapiens, UniProt O95475 114-200, T165I)
T13 sequence: T1 sequence with T52I, I54L

MSX2 [20] = target: MSX2 (Homo sapiens, UniProt P35548 130-214, F161Y)
HOXA2 [21] = target: HOXA2 (Homo sapiens, UniProt O43364 129-215, Y150S)
HOXA2 [22] = target: HOXA2 (Homo sapiens, UniProt O43364 129-215)
CRX [23] = target: CRX (Homo sapiens, UniProt O43186 26-111)
CRX [24] = target: CRX (Homo sapiens, UniProt O43186 26-111, E42D)
CRX [25] = target: CRX (Homo sapiens, UniProt O43186 26-111, R41L)
NKX2-4 [26] = target: T14, NKX2-4 (Homo sapiens, UniProt Q9H2Z4 175-261, P217L)
T14 sequence: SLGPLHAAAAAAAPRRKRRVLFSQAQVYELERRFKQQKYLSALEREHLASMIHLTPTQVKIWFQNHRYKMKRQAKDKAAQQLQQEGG

VENTX [27] = target: T15, VENTX (Homo sapiens, UniProt O95231 78-163, R121Q)
T15 sequence: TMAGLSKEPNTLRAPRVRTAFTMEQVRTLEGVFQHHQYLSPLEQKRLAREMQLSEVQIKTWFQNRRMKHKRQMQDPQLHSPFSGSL

VENTX [28] = target: T16, VENTX (Homo sapiens, UniProt O95231 78-163)
T16 sequence: T15 sequence with Q44R

NKX2-4 [29] = target: T17, NKX2-4 (Homo sapiens, UniProt Q9H2Z4 175-261, T231S)
T17 sequence: T14 sequence with L43P, T57S

VENTX [30] = target: T18, VENTX (Homo sapiens, UniProt O95231 78-163, Y115F)
T18 sequence: T15 sequence with Y38F, Q44R

NKX2-4 [31] = target: T19, NKX2-4 (Homo sapiens, UniProt Q9H2Z4 175-261)
T19 sequence: T14 sequence with L43P

ALX1 [32] = target: ALX1 (Homo sapiens, UniProt Q15699 118-204, L144V)
ALX3 [33] = target: ALX3 (Homo sapiens, UniProt O95076 139-225, N203Q)
ALX1 [34] = target: ALX1 (Homo sapiens, UniProt Q15699 118-204, L144R)
ALX3 [35] = target: ALX3 (Homo sapiens, UniProt O95076 139-225)
NKX2-4 [36] = target: T20, NKX2-4 (Homo sapiens, UniProt Q9H2Z4 175-261, R246Q)
T20 sequence: T14 sequence with L43P, R72Q

ALX3 [37] = target: ALX3 (Homo sapiens, UniProt O95076 139-225, L168Q)
ALX3 [38] = target: ALX3 (Homo sapiens, UniProt O95076 139-225, L168V)
ALX1 [39] = target: ALX1 (Homo sapiens, UniProt Q15699 118-204)
ALX3 [40] = target: ALX3 (Homo sapiens, UniProt O95076 139-225, N203S)
Sequence of ALX3 (Homo sapiens, UniProt O95076 139-225, N203S) (O95076 139-225 N203S): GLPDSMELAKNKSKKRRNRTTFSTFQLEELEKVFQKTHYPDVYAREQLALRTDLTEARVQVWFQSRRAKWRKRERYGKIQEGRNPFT

Sequence of SHOX (Homo sapiens, UniProt O15266 103-189) (O15266 103-189): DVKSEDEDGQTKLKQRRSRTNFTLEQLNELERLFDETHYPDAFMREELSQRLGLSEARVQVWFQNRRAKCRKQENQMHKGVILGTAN
Sequence of SHOX (Homo sapiens, UniProt O15266 103-189, R173C) (O15266 103-189 R173C): as the sequence (O15266 103-189) above, with R71C counted along it
Sequence of ALX1 (Homo sapiens, UniProt Q15699 118-204, L144R) (Q15699 118-204 L144R): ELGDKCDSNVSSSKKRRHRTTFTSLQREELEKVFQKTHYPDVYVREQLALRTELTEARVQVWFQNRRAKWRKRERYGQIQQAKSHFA
Sequence of HOXA2 (Homo sapiens, UniProt O43364 129-215, R185K) (O43364 129-215 R185K): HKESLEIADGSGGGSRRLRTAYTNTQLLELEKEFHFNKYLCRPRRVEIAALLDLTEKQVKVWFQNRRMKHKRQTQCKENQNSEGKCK
Sequence of ALX3 (Homo sapiens, UniProt O95076 139-225, L168Q) (O95076 139-225 L168Q): as the sequence (O95076 139-225 N203S) above, with L30Q, S65N counted along it
Sequence of HOXA2 (Homo sapiens, UniProt O43364 129-215, Y150S) (O43364 129-215 Y150S): as the sequence (O43364 129-215 R185K) above, with Y22S, K57R counted along it
Sequence of ALX1 (Homo sapiens, UniProt Q15699 118-204) (Q15699 118-204): as the sequence (Q15699 118-204 L144R) above, with R27L counted along it
Sequence of CRX (Homo sapiens, UniProt O43186 26-111) (O43186 26-111): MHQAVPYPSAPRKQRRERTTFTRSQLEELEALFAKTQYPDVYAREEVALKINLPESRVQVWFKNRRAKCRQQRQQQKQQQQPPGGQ
Sequence of ALX3 (Homo sapiens, UniProt O95076 139-225) (O95076 139-225): as the sequence (O95076 139-225 N203S) above, with S65N counted along it
Sequence of ALX3 (Homo sapiens, UniProt O95076 139-225, N203Q) (O95076 139-225 N203Q): as the sequence (O95076 139-225 N203S) above, with S65Q counted along it
Sequence of MSX2 (Homo sapiens, UniProt P35548 130-214, R199I) (P35548 130-214 R199I): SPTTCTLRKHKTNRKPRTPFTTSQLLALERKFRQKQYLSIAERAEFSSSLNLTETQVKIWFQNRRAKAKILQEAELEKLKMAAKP
Sequence of ALX3 (Homo sapiens, UniProt O95076 139-225, L168V) (O95076 139-225 L168V): as the sequence (O95076 139-225 N203S) above, with L30V, S65N counted along it
Sequence of MSX2 (Homo sapiens, UniProt P35548 130-214, F161Y) (P35548 130-214 F161Y): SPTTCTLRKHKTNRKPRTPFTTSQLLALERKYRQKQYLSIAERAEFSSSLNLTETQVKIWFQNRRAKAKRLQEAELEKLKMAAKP
Sequence of HOXA2 (Homo sapiens, UniProt O43364 129-215, R185T) (O43364 129-215 R185T): as the sequence (O43364 129-215 R185K) above, with K57T counted along it
Sequence of HOXA2 (Homo sapiens, UniProt O43364 129-215) (O43364 129-215): as the sequence (O43364 129-215 R185K) above, with K57R counted along it
Sequence of ALX1 (Homo sapiens, UniProt Q15699 118-204, L144V) (Q15699 118-204 L144V): as the sequence (Q15699 118-204 L144R) above, with R27V counted along it
Sequence of MSX2 (Homo sapiens, UniProt P35548 130-214) (P35548 130-214): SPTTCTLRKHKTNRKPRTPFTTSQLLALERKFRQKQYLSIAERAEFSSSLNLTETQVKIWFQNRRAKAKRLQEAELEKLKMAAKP
Sequence of CRX (Homo sapiens, UniProt O43186 26-111, R41L) (O43186 26-111 R41L): as the sequence (O43186 26-111) above, with R16L counted along it
Sequence of CRX (Homo sapiens, UniProt O43186 26-111, E42D) (O43186 26-111 E42D): as the sequence (O43186 26-111) above, with E17D counted along it

**Q.** Which results are given for GGAGCGGA?
**A.** binding signal (SHOX [1]): 7.25 upbm affinity estimate (log intensity, higher = more binding, comparable within an allelic series); binding signal (SIX6 [2]): 9.19 upbm affinity estimate (log intensity, higher = more binding, comparable within an allelic series); binding signal (SIX6 [3]): 8.94 upbm affinity estimate (log intensity, higher = more binding, comparable within an allelic series); binding signal (SIX6 [4]): 9.15 upbm affinity estimate (log intensity, higher = more binding, comparable within an allelic series); binding signal (SIX6 [5]): 8.85 upbm affinity estimate (log intensity, higher = more binding, comparable within an allelic series); binding signal (SIX6 [6]): 9.13 upbm affinity estimate (log intensity, higher = more binding, comparable within an allelic series); binding signal (SIX6 [7]): 9.14 upbm affinity estimate (log intensity, higher = more binding, comparable within an allelic series); binding signal (SIX6 [8]): 9.05 upbm affinity estimate (log intensity, higher = more binding, comparable within an allelic series); binding signal (SIX6 [9]): 9.13 upbm affinity estimate (log intensity, higher = more binding, comparable within an allelic series); binding signal (HOXA2 [10]): 7.31 upbm affinity estimate (log intensity, higher = more binding, comparable within an allelic series); binding signal (SIX6 [11]): 9.15 upbm affinity estimate (log intensity, higher = more binding, comparable within an allelic series); binding signal (MSX2 [12]): 9.51 upbm affinity estimate (log intensity, higher = more binding, comparable within an allelic series); binding signal (SIX6 [13]): 9.08 upbm affinity estimate (log intensity, higher = more binding, comparable within an allelic series); binding signal (SHOX [14]): 7.2 upbm affinity estimate (log intensity, higher = more binding, comparable within an allelic series); binding signal (HOXA2 [15]): 10.3 upbm affinity estimate (log intensity, higher = more binding, comparable within an allelic series); binding signal (MSX2 [16]): 9.6 upbm affinity estimate (log intensity, higher = more binding, comparable within an allelic series); binding signal (SIX6 [17]): 9.14 upbm affinity estimate (log intensity, higher = more binding, comparable within an allelic series); binding signal (SIX6 [18]): 9.16 upbm affinity estimate (log intensity, higher = more binding, comparable within an allelic series); binding signal (SIX6 [19]): 9.13 upbm affinity estimate (log intensity, higher = more binding, comparable within an allelic series); binding signal (MSX2 [20]): 9.62 upbm affinity estimate (log intensity, higher = more binding, comparable within an allelic series); binding signal (HOXA2 [21]): 10.5 upbm affinity estimate (log intensity, higher = more binding, comparable within an allelic series); binding signal (HOXA2 [22]): 7.46 upbm affinity estimate (log intensity, higher = more binding, comparable within an allelic series)

**Q.** Which binding signal (SHOX [1]) does the source give for ATATAGAG here?
**A.** Its binding signal is 8.28 upbm affinity estimate (log intensity, higher = more binding, comparable within an allelic series).

**Q.** Which results are given for GGGCCGAA?
**A.** binding signal (SHOX [1]): 7.23 upbm affinity estimate (log intensity, higher = more binding, comparable within an allelic series); binding signal (SIX6 [2]): 8.79 upbm affinity estimate (log intensity, higher = more binding, comparable within an allelic series); binding signal (SIX6 [3]): 8.79 upbm affinity estimate (log intensity, higher = more binding, comparable within an allelic series); binding signal (SIX6 [4]): 8.73 upbm affinity estimate (log intensity, higher = more binding, comparable within an allelic series); binding signal (SIX6 [5]): 8.89 upbm affinity estimate (log intensity, higher = more binding, comparable within an allelic series); binding signal (SIX6 [6]): 8.8 upbm affinity estimate (log intensity, higher = more binding, comparable within an allelic series); binding signal (SIX6 [7]): 8.64 upbm affinity estimate (log intensity, higher = more binding, comparable within an allelic series); binding signal (SIX6 [8]): 8.74 upbm affinity estimate (log intensity, higher = more binding, comparable within an allelic series); binding signal (SIX6 [9]): 8.79 upbm affinity estimate (log intensity, higher = more binding, comparable within an allelic series); binding signal (SIX6 [11]): 8.8 upbm affinity estimate (log intensity, higher = more binding, comparable within an allelic series); binding signal (SIX6 [13]): 8.73 upbm affinity estimate (log intensity, higher = more binding, comparable within an allelic series); binding signal (SHOX [14]): 7.18 upbm affinity estimate (log intensity, higher = more binding, comparable within an allelic series); binding signal (SIX6 [17]): 8.77 upbm affinity estimate (log intensity, higher = more binding, comparable within an allelic series); binding signal (SIX6 [18]): 8.68 upbm affinity estimate (log intensity, higher = more binding, comparable within an allelic series); binding signal (SIX6 [19]): 8.82 upbm affinity estimate (log intensity, higher = more binding, comparable within an allelic series)

**Q.** Which results are given for CAGTCGCG?
**A.** binding signal (SHOX [1]): 7 upbm affinity estimate (log intensity, higher = more binding, comparable within an allelic series); binding signal (CRX [23]): 8.23 upbm affinity estimate (log intensity, higher = more binding, comparable within an allelic series); binding signal (CRX [24]): 8.35 upbm affinity estimate (log intensity, higher = more binding, comparable within an allelic series); binding signal (SHOX [14]): 7.2 upbm affinity estimate (log intensity, higher = more binding, comparable within an allelic series); binding signal (CRX [25]): 8.3 upbm affinity estimate (log intensity, higher = more binding, comparable within an allelic series)

**Q.** With GCCGTAGC as the sequence, how does the binding signal (SHOX [1]) read?
**A.** Its binding signal is 6.96 upbm affinity estimate (log intensity, higher = more binding, comparable within an allelic series).

**Q.** And the binding signal (NKX2-4 [26])?
**A.** Its binding signal is 9.17 upbm affinity estimate (log intensity, higher = more binding, comparable within an allelic series).

**Q.** What about the binding signal (VENTX [27]) of the same sequence?
**A.** Its binding signal is 7.91 upbm affinity estimate (log intensity, higher = more binding, comparable within an allelic series).

**Q.** What about the binding signal (VENTX [28]) of the same sequence?
**A.** The binding signal was 7.82 upbm affinity estimate (log intensity, higher = more binding, comparable within an allelic series).

**Q.** And the binding signal (NKX2-4 [29])?
**A.** Its binding signal is 9.15 upbm affinity estimate (log intensity, higher = more binding, comparable within an allelic series).

**Q.** And the binding signal (VENTX [30])?
**A.** The binding signal was 7.86 upbm affinity estimate (log intensity, higher = more binding, comparable within an allelic series).

**Q.** And the binding signal (NKX2-4 [31])?
**A.** Its binding signal is 9.34 upbm affinity estimate (log intensity, higher = more binding, comparable within an allelic series).

**Q.** And the binding signal (ALX1 [32])?
**A.** Its binding signal is 6.19 upbm affinity estimate (log intensity, higher = more binding, comparable within an allelic series).

**Q.** And the binding signal (ALX3 [33])?
**A.** Its binding signal is 7.67 upbm affinity estimate (log intensity, higher = more binding, comparable within an allelic series).

**Q.** And the binding signal (SHOX [14])?
**A.** The binding signal was 7.22 upbm affinity estimate (log intensity, higher = more binding, comparable within an allelic series).

**Q.** And the binding signal (ALX1 [34])?
**A.** Its binding signal is 6.26 upbm affinity estimate (log intensity, higher = more binding, comparable within an allelic series).

**Q.** And the binding signal (ALX3 [35])?
**A.** Its binding signal is 7.55 upbm affinity estimate (log intensity, higher = more binding, comparable within an allelic series).

**Q.** And the binding signal (NKX2-4 [36])?
**A.** The binding signal was 9.33 upbm affinity estimate (log intensity, higher = more binding, comparable within an allelic series).

**Q.** What about the binding signal (ALX3 [37]) of the same sequence?
**A.** Its binding signal is 7.74 upbm affinity estimate (log intensity, higher = more binding, comparable within an allelic series).

**Q.** What about the binding signal (ALX3 [38]) of the same sequence?
**A.** Its binding signal is 7.76 upbm affinity estimate (log intensity, higher = more binding, comparable within an allelic series).

**Q.** And the binding signal (ALX1 [39])?
**A.** The binding signal was 6.18 upbm affinity estimate (log intensity, higher = more binding, comparable within an allelic series).

**Q.** What about the binding signal (ALX3 [40]) of the same sequence?
**A.** The binding signal was 7.68 upbm affinity estimate (log intensity, higher = more binding, comparable within an allelic series).
